Measured values published in PubChem BioAssay (NCI).
The panel holds about 79,000 compounds, 15% with a hit somewhere; the sample as a whole holds those more often. Values without a mark were called inactive. Active and inactive are the calls of the source. Cut-off read from the data, not from the text of the source: active = growth inhibition above about 70%; inactive = the rest.

Assay: NCI Yeast Anticancer Drug Screen. Data for the mec2-1 strain (AID 157)
Details: S. cerevisiae mec2-1 strain, at 11.0 µM, active compounds read high
Summary of the method: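 Compounds were applied to mec2-1 yeast cells. Their growth was then compared with that of vehicle-treated cultures to give growth inhibition.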
Work on `NCCNc1ccc(NCCN)c2c1C(=O)c1c(O)ccc(O)c1C2=O` yielded a growth inhibition of 13%.
Compound `Cn1c(=O)c(-c2ccccc2)c(N=[N+]=[N-])c2ccccc21` has a growth inhibition of 4%.
In the case of `CCCCCCCCCCCCCCCCCCOCC(O)COP(=O)(O)OCC1OC(n2cc(F)c(=O)[nH]c2=O)CC1O` (centres undefined), the growth inhibition is reported as 74% (active).
Work on `CCS(=O)(=O)c1ccc(/C=C/C=N/NC(=S)NCC(C)C)cc1` yielded a growth inhibition of 2%.
With `CCC(=O)Oc1c(Cl)cc(Cl)c2ccccc12` the growth inhibition was -2%.
With `COc1cc2c3c(cccc3c1)C(=O)N(CCN(C)C)C2=O` the growth inhibition was -23%.
For `CN(C)c1ccc(C(C#N)=C(C#N)C#N)cc1`, the growth inhibition was 9%.
In the case of `O=C(CCCN1CCC2(CC1)CC(=O)N(N1CCCCCC1)C2=O)c1ccc(F)cc1`, the growth inhibition is reported as 31%.
Work on `O=C1C2C(C(=O)N1c1ccc(OCc3ccccc3)cc1)C1c3ccccc3C2C2CCCCN21` (centres undefined) yielded a growth inhibition of -6%.
Work on `CCN(CC)CCC(=O)c1ccc(Oc2ccc(F)cc2)cc1` yielded a growth inhibition of 42%.
For `O=Nc1c(NO)ccc2nn(-c3ccccc3)nc12`, the growth inhibition was 95% (active).
Work on `CC(=O)SCCC[Si](C)(C)CCCSC(C)=O` yielded a growth inhibition of -5%.
`O=C(O)C1CCCCC1c1c2ccc(=O)c(O)c-2oc2c(O)c(O)ccc12` (centres undefined) showed a growth inhibition of -13%.
With `Cc1ccc(NN(NC(=O)OC(C)C)C(=O)OC(C)C)cc1` the growth inhibition was 8%.
Compound `O=C1c2ccccc2C(=O)c2cc(CBr)ccc21` has a growth inhibition of 5%.
`Cc1c(C(Cc2ccccc2N(C)C(=O)/C=C\C(=O)O)c2c[nH]c3ccccc23)c2ccccc2n1C` (centres undefined) gave a growth inhibition of -5%.
Compound `CC(C)/C(Cl)=N\OC(=O)Nc1ccc(F)cc1` has a growth inhibition of 13%.
In the case of `O=C1OC(=O)C2CCCC3CCCC1C32` (centres undefined), the growth inhibition is reported as 71% (active).
`CCOC(=O)C(NC(=O)c1ccccc1)(N1CCN(c2cc3c(cc2F)c(=O)c(C(=O)O)cn3C2CC2)CC1)C(F)(F)F` (centres undefined) showed a growth inhibition of 0%.
Work on `COc1ccc(NC(=S)N/N=C(\c2ccccc2)c2ccccn2)cc1` yielded a growth inhibition of -5%.
With `C=CCC1=C(C)C(OC(=O)/C=C/c2ccccc2)CC1=O` (centres undefined) the growth inhibition was -4%.
For `NNc1c(F)c(F)cc(F)c1F`, the growth inhibition was -38%.
For `COP(=O)(OC)/C(=C\C1=CN(C(c2ccccc2)(c2ccccc2)c2ccccc2)CN1)NC=O`, the growth inhibition was 30%.
Compound `COC(=O)c1cc(-c2ccc(C)cc2)[nH]c(=O)c1C#N` has a growth inhibition of -2%.
